Compounds with a hit are over-represented: about 4% of the library has one in this group of screens.
Gli-Sufu antag: Gli-Sufu pathway antagonists, primary screen, luciferase luminescence, Sufu-KO-LIGHT cells, uHTS; Sufu-KO-LIGHT fibroblasts, Gli luciferase reporter luminescence; inhibition, % at 5 µM; 340,000 tested, 0.74% active;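 active = inhibition above about 55%, limit read from the data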;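 note: 0% = DMSO-treated cells and 100% = wells with medium but no cells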
Mdm2 MdmX PPI: inhibitors of human Mdm2-MdmX association, primary screen, cell-based, luminescence, split luciferase, SaOS-2, uHTS. Protein Mdm4 (Homo sapiens) + E3 ubiquitin-protein ligase Mdm2 (Homo sapiens), …. inhibition, % at 8 µM. SaOS-2 split-luciferase Mdm2/MdmX complementation. 330,000 tested, 3% active;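 active = inhibition of at least 50% at 8 µM in the primary screen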
Target sequence (O15151 whole entry, looked up): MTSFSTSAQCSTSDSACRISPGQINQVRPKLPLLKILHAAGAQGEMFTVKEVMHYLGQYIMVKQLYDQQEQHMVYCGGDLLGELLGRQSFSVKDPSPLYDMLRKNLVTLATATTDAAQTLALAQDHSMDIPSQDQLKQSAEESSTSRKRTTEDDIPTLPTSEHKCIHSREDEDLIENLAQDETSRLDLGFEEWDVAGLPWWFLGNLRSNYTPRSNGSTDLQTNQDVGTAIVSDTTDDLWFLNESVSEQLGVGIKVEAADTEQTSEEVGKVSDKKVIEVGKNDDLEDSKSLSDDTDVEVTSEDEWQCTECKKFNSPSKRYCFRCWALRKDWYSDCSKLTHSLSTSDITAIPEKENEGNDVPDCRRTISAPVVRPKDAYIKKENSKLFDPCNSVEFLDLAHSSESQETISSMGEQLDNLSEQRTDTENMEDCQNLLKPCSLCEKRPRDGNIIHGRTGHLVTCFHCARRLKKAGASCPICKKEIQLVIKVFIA
Target sequence (Q00987 whole entry, looked up): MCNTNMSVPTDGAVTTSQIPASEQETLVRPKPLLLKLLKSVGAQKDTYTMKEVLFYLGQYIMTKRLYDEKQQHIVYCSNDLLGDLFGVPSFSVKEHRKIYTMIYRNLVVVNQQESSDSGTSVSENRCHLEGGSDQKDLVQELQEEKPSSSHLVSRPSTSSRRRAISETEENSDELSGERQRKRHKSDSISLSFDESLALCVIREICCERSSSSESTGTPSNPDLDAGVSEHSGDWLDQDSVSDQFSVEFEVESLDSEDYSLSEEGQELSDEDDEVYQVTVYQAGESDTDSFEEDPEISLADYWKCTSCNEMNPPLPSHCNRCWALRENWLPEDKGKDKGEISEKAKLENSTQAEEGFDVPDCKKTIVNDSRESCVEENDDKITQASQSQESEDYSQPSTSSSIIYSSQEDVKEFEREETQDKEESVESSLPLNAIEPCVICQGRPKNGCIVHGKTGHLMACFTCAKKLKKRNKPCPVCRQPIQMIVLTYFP
697 NFkB inh: inhibitors of PMA/ionomycin-induced NF-kB reporter, 697 cells, primary screen, B-cell NF-kB inhibitor project, cell-based, luminescence, uHTS. inhibition, % at 4 µM. 330,000 tested, 0.33% active. AID 435022, 2010. 697 B-cell NF-kB luciferase reporter, 16 h; in the data active = inhibition above about 35%
Beta apoptosis: inhibitors of cytokine-induced beta cell apoptosis, primary screen, luminescence | INS-1E cytokine-induced death, ATP luminescence, 48 h; percent of positive-control rescue, neutral wells zero | 300,000 tested, 0.8% active | protection from apoptosis, % (concentration not given with the values);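 active = Every replicate reaches about 75%, or at least half do and their mean reaches it too, limit read from the data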;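 note: 0% = cytokine-treated negative control wells and 100% = positive control rescue; higher means more ATP so stronger rescue from cytokine killing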
Jurkat NFkB inh: inhibitors of induced NF-kB luciferase reporter, primary screen, TCR NF-kB activation inhibitor project, cell-based, luminescence, uHTS. AID 435003, 2010. inhibition, % at 4 µM. 330,000 tested, 0.53% active. Jurkat, PMA/ionomycin-induced NF-kB luciferase reporter; in the data active = inhibition above about 50%
Starred values were filed as active, the others as inactive; . = not tested or not shown.

SMILES | Gli-Sufu antag | Mdm2 MdmX PPI | 697 NFkB inh | Beta apoptosis | Jurkat NFkB inh
CC1(NC(=O)Nc2cccc(Br)c2)CCS(=O)(=O)C1 (configuration not stated) | 5.4 | 10.8 | 18.2 | 0.0 | -3.8
CC(C)(C)CN1CCC(Oc2cccc(C(=O)NCCCOc3cccnc3)c2)CC1 | 49.6 | 26.8 | -17.2 | 105.1* | 12.9
Cc1ccc(CS(=O)(=O)c2ccc(C(=O)N3CCCCC3)cc2[N+](=O)[O-])cc1 | 6.3 | 5.8 | 8.7 | -6.6 | 10.8
CCCN1CCN(C(=O)c2nn(-c3ccc(OC)cc3)c(=O)c3c2c2ccccc2n3C)CC1 | 28.4 | 1.4 | -21.0 | -8.4 | -7.9
Cc1nc2scc(C)n2c(=O)c1S(=O)(=O)Nc1ccc(N2CCOCC2)c(Cl)c1 | 71.4* | 22.1 | -58.3 | 40.0 | 18.9
CSc1ncccc1C(=O)OCC(=O)c1cccs1 | -5.6 | -4.2 | 1.4 | 4.0 | -9.3
COC(=O)Nc1ccc(=O)n(Cc2c(Cl)cccc2Cl)c1 | 2.4 | 31.8 | 12.9 | -5.8 | 3.5
CCC(CNc1cc(OC)cc2cccnc12)NC1CCCCC1 (configuration not stated) | 13.2 | . | . | 101.4* | .
O=c1nccc(N/N=C/c2ccccc2O)[nH]1 | 44.8 | 32.3 | -32.0 | 124.7* | -5.5
Cc1nc(N/N=C/c2ccccn2)sc1C | 58.5* | . | . | 110.0* | .
CC(=O)c1c(C)[nH]c(C(=O)OCc2cccc(Cl)c2)c1C | -31.7 | 31.5 | -58.6 | 74.6* | -3.6
CCN(C(=O)COC(=O)/C=C/c1c(C)nn(Cc2ccc(C)cc2)c1C)C1CCS(=O)(=O)C1 (configuration not stated) | -1.9 | -1.4 | 12.9 | -1.1 | 4.6
CC(C)(C)Sc1ccc2nc3c(n2c1)CCCC3 | 17.3 | 7.1 | -23.8 | 100.7* | -3.1
CCc1ccc(-n2c(C)n[nH]c2=S)cc1 | -10.6 | 6.2 | -11.5 | 6.8 | 6.9
O=C1[C@H](Cc2ccccc2)NCC=CC[C@@H](c2ccc(Cl)cc2)N1Cc1ccccc1 | -4.5 | . | . | . | .
Cc1ccc(S(=O)(=O)N2CCN(C(=O)C3CCCO3)CC2)cc1C (configuration not stated) | 3.4 | -7.9 | -6.8 | -3.9 | 4.1
O=[N+]([O-])c1ccc(O)c(/C=N/n2cnnc2)c1 | -1.6 | -5.2 | -7.7 | -3.0 | 9.6
COCn1ccnc1C(O)(c1ccc(OC)cc1)c1ccc(OC)cc1 | 4.3 | 6.1 | 4.1 | -9.9 | 3.0
Nc1c(Cl)ncnc1N/N=C/c1ccc2ccccc2n1 | 65.5* | . | . | 113.4* | .
CCOc1cc(-c2sc(Nc3cc(C)ccc3OC)n[n+]2-c2ccccc2)ccc1OC | 16.2 | 15.1 | 0.7 | 93.8* | 9.7
CCN1CCN(C2=C(NS(=O)(=O)c3ccccc3)C(=O)c3ccccc3C2=O)CC1 | 12.9 | 37.0 | -14.8 | 81.7* | 30.4
COc1ccc(-c2c[n+]3c4n2CCCCC4=C(c2ccc(Br)cc2)C3)cc1 | 15.2 | . | . | 104.1* | .
COc1cnc(-c2ccccn2)nc1Sc1ccc(C)cc1 | 4.5 | 42.6 | -19.9 | 91.5* | -4.9
CCOc1ccc(/C=N/NC(=O)c2[nH]ncc2Br)c(O)c1 | 41.4 | -20.1 | -172.7 | 77.0* | -66.8
CN1CCN(C2=C(NS(=O)(=O)c3cccs3)C(=O)c3ccccc3C2=O)CC1 | 4.4 | 13.1 | 11.1 | 92.8* | 31.4
SMILES | Gli-Sufu antag | Mdm2 MdmX PPI | 697 NFkB inh | Beta apoptosis | Jurkat NFkB inh
FC(F)(F)c1cccc(NC(=S)NNC(=S)Nc2cccc(C(F)(F)F)c2)c1 | . | 43.7 | 7.8 | 96.8* | -7.7
CC(=O)c1cccc(NS(=O)(=O)c2ccc(N/C=C/C(=O)c3ccc(F)cc3)cc2)c1 | 32.7 | 36.0 | -19.2 | 111.8* | 13.2
CC1(C(=O)OCC(=O)N2c3ccccc3Sc3ccccc32)CC1(Cl)Cl (configuration not stated) | -2.8 | 23.1 | 1.1 | 88.5* | 2.5
COC(=O)c1ccc(CNC(=O)Cn2cnc3c(NCc4ccccc4)ncnc32)cc1 | -23.8 | 27.0 | -6.3 | . | .
c1ccc(CCNc2ccnc3cc4ccccc4cc23)cc1 | 83.0* | . | . | . | .
c1ccc(-c2nnc(-c3ccccn3)nc2NC2CCCCC2)cc1 | 91.0* | 17.0 | -41.8 | 95.7* | 47.7
Cc1nc2ccccc2n1/N=C/c1ccc([N+](=O)[O-])s1 | 27.0 | 34.4 | 9.1 | 109.0* | 14.8
COc1cccc(CNC(=O)COc2ccc(C(=O)c3ccccc3)cc2)c1 | -5.0 | 30.5 | 10.9 | -8.8 | 18.2
CCCOc1ccccc1NC(=O)c1ccc([N+](=O)[O-])cc1 | 2.1 | -2.2 | -2.7 | 1.7 | -8.7
CN(C)CCNC(=O)c1onc(CSc2nc3ccccc3[nH]2)c1C(=O)NCCN(C)C | -2.7 | 2.1 | 19.3 | -1.4 | 11.6
NC(=Nc1nc(-c2ccccn2)cc2ccccc12)c1ccccn1 | 86.5* | . | . | . | .
C=CCNC(=S)Nc1sc2c(c1C#N)CCCC2 | 0.9 | -27.6 | 14.0 | -1.0 | -7.9
COc1ccc(Cl)cc1NS(=O)(=O)N1CCOCC1 | 7.1 | -4.7 | 4.8 | 3.9 | -7.2
CCOc1cc(C(=O)N(C)CC(=O)Nc2cccc(F)c2)ccc1OCC(=O)N1CCOCC1 | 2.4 | 15.0 | 17.4 | -5.2 | 3.3
Cc1cc(C(=O)C(C)OC(=O)c2ccc(NC(=O)CC#N)cc2)c(C)n1-c1ccc(OC(F)F)cc1 (configuration not stated) | 29.1 | 27.2 | -10.3 | 87.5* | 7.8
FC(F)Oc1ccc(C2=Nn3c(nnc3-c3ccccc3Cl)SC2)cc1OCC1CC1 | 4.1 | -7.9 | -51.6 | 9.4 | 7.3
CCCCc1c(O)c2ccccc2n(CCCC)c1=O | -0.1 | 3.1 | 17.3 | -5.0 | 0.2
CCCC[n+]1ccn(C2=C([O-])c3ccccc3C(=O)/C2=N\S(=O)(=O)c2ccc(Br)cc2)c1 | 24.0 | 28.8 | 16.3 | 89.8* | 17.5
CCc1ccc(OCC(=O)NC(NC(=S)Nc2ccc(C)cc2C)C(Cl)(Cl)Cl)cc1 (configuration not stated) | -6.0 | 19.2 | 2.7 | 95.2* | -1.9
C=CC[n+]1c(-c2ccc(OCC)cc2)csc1NNC(=O)Nc1ccccc1 | 35.7 | 10.4 | -12.9 | 98.8* | 27.1
Cc1cc2c(NCCc3ccccc3)ncnc2s1 | . | -11.9 | -22.9 | 107.6* | 9.5
COc1ccc(C(=O)OCC(=O)NCCN2C(=O)CSC2=O)cc1[N+](=O)[O-] | -3.6 | -27.4 | -33.1 | -5.6 | -12.0
CCCn1c(N2CCN(C)CC2)nc2c1c(=O)[nH]c(=O)n2C | -12.8 | 28.9 | 10.1 | -2.1 | -10.4
Cc1ccc(Cn2c(=N)n(CC(=O)c3ccccc3)c3ccccc32)cc1 | 31.8 | 33.0 | -16.0 | 98.2* | 23.9
COc1ccc(NC2=Nc3ccccc3N3C2=Nc2c(c(C)nn2-c2ccc(C)cc2)C3c2cccnc2)cc1 (configuration not stated) | -18.6 | 6.6 | 18.3 | 8.8 | 15.4
O=C(Nc1ccc(OC(F)F)cc1)c1ncc(Cl)c(Cl)c1Cl | -6.5 | 4.1 | 0.8 | 3.9 | 1.3
